Compound activity from PubChem.
Rows were chosen to be rich in hits. Some 8.6% of all compounds tested hit in one or more screens of this group.
MARV entry inh: Marburg virus entry inhibition; Potency, µM (doses to about 49.2 µM), actives largely listed as inhibitors; Marburg virus pseudotype entry/binding inhibition, cell-based; hit rate 6.5% among 18,000; AID 720532
Lassa entry: Lassa virus entry inhibition; hit rate 4.1% among 18,000; Potency, µM (titrated, usually from 49.2 µM), usual class: inhibitors; Lassa virus pseudotyped entry inhibition, cell-based qHTS; AID 720533
A number is an active result; - = inactive; ? = inconclusive; . = no result given; ! = not confirmed by another sample; [ ] = dose if it differs, or a comment. Calls come from the whole dose curve; tested in HEK293 cells.

SMILES | MARV entry inh | Lassa entry
OCC(CO)N[C@H]1C[C@](O)(CO)[C@@H](O)[C@H](O)[C@H]1O | - | -
Cc1ccc(S(=O)(=O)N2CCC(=O)N([C@H](COCc3cccc(C(F)(F)F)c3)Cc3ccccc3)CC2)cc1 | 11µM | ?
COc1ccc(N2C[C@H](Cc3ccccc3)[C@@H](CC(=O)Nc3ccccc3)C2=O)cc1 | - | .
CC(C)(C)NC[C@H](O)COc1cccc2[nH]c(C#N)cc12 | - | -
COc1ccc(C[C@@H]2NC[C@H](O)[C@@H]2OC(C)=O)cc1 | ? | 0.011µM
COc1ccc2cc(CCC(C)=O)ccc2c1 | - | -
CC1O[C@@H](OC2CC(O)[C@@]3(CO)C4C(O)C[C@@]5(C)C(C6=CC(=O)OC6)CC[C@]5(O)C4CC[C@]3(O)C2)C(O)C(O)C1O (some centres undefined) | 0.28µM | 0.32µM
Cc1oc(=O)oc1CN1CCN(c2cc3c(cc2F)c(=O)c(C(=O)O)c2n3C(C)S2)CC1 (centres undefined) | - | -
Nc1ncn([C@H]2O[C@@H](CO)[C@@H](O)[C@@H]2O)c(=O)n1 | 3.2µM | 2µM
C=CCc1cc(OC)c(O)c(C(=O)NCCO)c1 | - | -
C=CCNC1=C2C[C@@H](C)C[C@H](OC)[C@H](O)[C@@H](C)/C=C(\C)[C@H](OC(N)=O)[C@@H](OC)/C=C\C=C(/C)C(=O)NC(=CC1=O)C2=O | ? | 3.5µM!
Cc1ccc(O)c2ncccc12 | - | -
COc1cccc(OC)c1CN1CCC2(CCC(CNC(=O)c3ccccc3)O2)CC1 (centres undefined) | - | -
CCCn1c(=O)c2c(ncn2C)n(CCC)c1=O | - | -
COc1c2c(cc3c1OCO3)CCN(C)C2 | - | -
NC1(C(=O)O)CC1 | - | -
COc1c(O)c2c(=O)cc(OC)c3c4c(OC)cc(=O)c5c(O)c(OC)c(C[C@@H](C)OC(=O)c6ccccc6)c(c(c1C[C@@H](C)OC(=O)Oc1ccc(O)cc1)c23)c54 | ? | 31.6µM
CC1=CC(=O)c2c(O)cccc2C1=O | 4µM | 3.2µM
CC1(C)CC[C@]2(C(=O)O)CC[C@]3(C)C(=CCC4[C@@]5(C)CC[C@H](O)C(C)(C)[C@@H]5CC[C@]43C)C2C1 (some centres undefined) | - | ?
COc1cc([C@@H]2c3cc4c(cc3C(O[C@@H]3O[C@@H]5COC(c6cccs6)O[C@H]5[C@H](O)[C@H]3O)C3COC(=O)[C@@H]32)OCO4)cc(OC)c1O (some centres undefined) | ? | 4µM
Nc1ccn([C@@H]2O[C@H](CO)[C@@H](O)[C@H]2O)c(=O)n1 | - | -
Cc1nc2ccc(C(=O)NCC3CCC4(CCN(Cc5cccnc5)CC4)O3)cc2nc1C (centres undefined) | ? | -
C[C@]12CCC(=O)C=C1CCC1C2C(O)C[C@]2(C)C1CC[C@]2(O)C(=O)CO (some centres undefined) | - | -
CC(C)[C@@]1(NC(=O)[C@H]2CC3c4cccc5[nH]cc(c45)C[C@H]3N(C)C2)O[C@@]2(O)C3CCCN3C(=O)[C@@H](Cc3ccccc3)N2C1=O (some centres undefined) | 8.9µM | -
COC1=C[C@H](C(=O)NCc2ccccn2)[C@@]2(C)Cc3ccccc3[C@@H]2CC1=O | -[8.59 µM] | -[8.59 µM]
SMILES | MARV entry inh | Lassa entry
COc1ccc(-c2cc(=O)c3c(O)c(OC)c(OC)c(OC)c3o2)cc1OC | - | -
NC(=O)c1ccc(-c2nc(-c3ccc4c(c3)OCO4)c(-c3ccccn3)[nH]2)cc1 | - | ?
CC(CN1CCc2nnc(CNC(=O)c3cccc(F)c3)n2CC1)c1ccccc1 (centres undefined) | - | -
Cc1c(C(=O)NCCc2cccnc2)cnn1-c1nccc(-c2ccccc2F)n1 | - | -
C[N+](C)(C)CC(=O)O | - | -
CCCN1CCC=C(c2ccc(Nc3nc(Nc4ccccc4C(N)=O)c4cc[nH]c4n3)c(C)c2)C1 | ? | -
Cc1cccc(CNc2cc(-c3ccccc3CN(C)C)ncn2)c1 | 6.31µM | -
Fc1ccccc1-c1nc(-c2ccccc2)oc1NCc1ccccc1 | -[8.59 µM] | -[8.59 µM]
C[C@@H]1O[C@@H](O[C@H]2C[C@@H](O)[C@]3(CO)[C@@H]4C(CC[C@]3(O)C2)[C@@]2(O)CC[C@H](C3=CC(=O)OC3)[C@@]2(C)C[C@H]4O)[C@H](O)[C@H](O)[C@H]1O (some centres undefined) | ? | 0.32µM
COc1cc(OC)c2c(-c3cccc(/C=C/c4ccc(F)cc4)c3)cc(=O)oc2c1 | - | -
COc1cc(OC)c2c(-c3cccc(-c4ccc(CO)cc4)c3)cc(=O)oc2c1 | 1µM | ?
COC(=O)c1ccccc1O | - | -
CC(CN(C)C)CN1c2ccccc2Sc2ccccc21 (centres undefined) | 11µM | ?
CC(C)[C@H](N)C(=O)N[C@@H](CCC(N)=O)C(=O)NCC(=O)N[C@@H](CCC(=O)O)C(=O)N[C@@H](CCC(=O)O)C(=O)N[C@@H](CO)C(=O)N[C@@H](CC(N)=O)C(=O)N[C@@H](CC(=O)O)C(=O)N[C@@H](CCCCN)C(=O)O | - | -
CC/C(=C(\c1ccccc1)c1ccc(OCCN(C)C)cc1)c1ccccc1 | 10µM! | .
CC(=O)NC(Cc1ccccc1)C(=O)O (centres undefined) | - | -
O=Nc1ccc(O)c2ncccc12 | 3.98µM | 2.51µM
COc1ccccc1-c1cncnc1NCc1cccc(C)c1 | - | -
CN(C)CCOC1=Cc2ccccc2Sc2ccc(Cl)cc21 | 13µM | ?
CN(C/C=C/c1ccccc1)Cc1cccc2ccccc12 | - | -
COc1cc(N)c(Cl)cc1C(=O)OCCN1CCCCC1 | - | -
CC(C)=CCc1c2c(c3occ(-c4ccc(O)cc4)c(=O)c3c1O)C=CC(C)(C)O2 | 22µM | ?
O=C1NCN(c2ccccc2)C12CCN(CCCOc1ccc(F)cc1)CC2 | 17.8µM | 15.8µM
Cc1cc(O)cc(O)c1C(=O)OC1(C)C(=O)C=C2C=C(C=CCO)OC=C2C1=O (centres undefined) | -[8.59 µM] | -[8.59 µM]
CO[C@]1(C2=NCCN2)COc2ccccc2O1 | - | -
CCCCCC1C(=O)O[C@H](C)[C@@H](NC(=O)c2cccc(NC=O)c2O)C(=O)OC(C)C1OC(=O)CC(C)C (some centres undefined) | 0.1µM | ?
COc1cc(C(CCN2CCOCC2)c2c(OC)cc(OC)c3c(-c4ccccc4)cc(=O)oc23)cc(OC)c1OC (centres undefined) | 10µM | 4.5µM
